Potency and affinity values are given separately. Active and inactive are the calls of the source.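 The calls were made as follows: active = peak inhibition of the KCNQ2 potassium channel over 30% at some tested dose, with a fitted dose response curve; inactive = no inhibition at any dose, or no curve fitted.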
Target: Potassium voltage-gated channel subfamily KQT member 2 (Rattus norvegicus) (UniProt O88943)
Test: block of rat KCNQ2 potassium channel – cell-based, FluxOR thallium flux, concentration-response, selectivity assay for TASK1 inhibitor project, SAR follow-up (AID 652192)
Conditions: KCNQ2 cell line, FluxOR thallium flux fluorescence; series mostly up to 30 µM

Sequence of Potassium voltage-gated channel subfamily KQT member 2 (Rattus norvegicus) (O88943 whole entry, looked up): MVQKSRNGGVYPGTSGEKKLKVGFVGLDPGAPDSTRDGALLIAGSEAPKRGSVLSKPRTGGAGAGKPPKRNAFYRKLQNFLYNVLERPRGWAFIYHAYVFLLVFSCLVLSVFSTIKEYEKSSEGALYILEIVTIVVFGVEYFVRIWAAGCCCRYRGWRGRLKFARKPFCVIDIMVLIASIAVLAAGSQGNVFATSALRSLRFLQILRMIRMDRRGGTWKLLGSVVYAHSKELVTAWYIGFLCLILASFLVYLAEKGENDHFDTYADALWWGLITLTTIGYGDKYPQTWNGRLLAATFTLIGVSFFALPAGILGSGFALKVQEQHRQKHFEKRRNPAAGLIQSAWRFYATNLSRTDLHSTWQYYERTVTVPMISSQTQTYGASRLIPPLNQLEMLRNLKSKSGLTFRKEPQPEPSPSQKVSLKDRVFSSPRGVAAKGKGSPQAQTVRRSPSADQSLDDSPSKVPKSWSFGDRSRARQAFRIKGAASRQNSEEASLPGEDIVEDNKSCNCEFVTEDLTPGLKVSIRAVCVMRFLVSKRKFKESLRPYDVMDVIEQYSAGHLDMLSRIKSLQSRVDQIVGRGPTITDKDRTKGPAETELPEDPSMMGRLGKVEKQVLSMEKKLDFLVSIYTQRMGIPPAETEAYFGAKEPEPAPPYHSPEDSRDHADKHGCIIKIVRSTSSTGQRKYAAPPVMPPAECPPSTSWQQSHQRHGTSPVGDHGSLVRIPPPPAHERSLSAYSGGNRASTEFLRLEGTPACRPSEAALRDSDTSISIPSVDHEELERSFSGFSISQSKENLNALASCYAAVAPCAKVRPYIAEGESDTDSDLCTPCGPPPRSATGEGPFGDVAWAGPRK

outcome, inactive:
COc1ccccc1C(=O)Nc1cccc(NC(=O)c2ccccc2)c1, COc1cccc(C(=O)Nc2cccc(NC(=O)c3ccccc3)c2)c1, O=C(Nc1cccc(NC(=O)c2ccoc2)c1)c1ccccc1, O=C(Nc1cccc(NC(=O)c2ccco2)c1)c1ccccc1, O=C(Nc1cccc(NC(=O)c2cccc(Cl)c2)c1)c1ccccc1, CCOc1ccccc1NC(=O)c1cccc(NC(=O)c2ccc(Cl)cc2)c1, Cc1ccccc1C(=O)Nc1cccc(NC(=O)c2ccccc2)c1, COc1ccccc1C(=O)Nc1cccc(NC(=O)c2ccccc2OC)c1, CCOc1ccccc1NC(=O)c1cccc(NC(=O)C2CC2)c1, COc1ccc(F)cc1C(=O)Nc1cccc(NC(=O)c2cccc(C)c2)c1, COc1ccccc1NC(=O)c1cccc(NC(=O)c2ccccc2C(F)(F)F)c1, COc1c(F)cccc1C(=O)Nc1cccc(NC(=O)c2cccc(C)c2)c1, Cc1cccc(C(=O)Nc2ccccc2NC(=O)c2ccccc2)c1, COc1ccccc1C(=O)Nc1cccc(NC(=O)c2ccccc2C(C)C)c1, O=C(Nc1cccc(NC(=O)c2ccc(F)cc2)c1)c1ccccc1, CCOc1ccccc1NC(=O)c1cccc(NC(=O)c2ccccc2C(F)(F)F)c1, CCOc1ccccc1C(=O)Nc1cccc(NC(=O)c2ccccc2OC)c1, COc1ccccc1C(=O)Nc1cccc(NC(=O)c2ccccc2OC(F)(F)F)c1, COc1ccccc1NC(=O)c1cccc(NC(=O)CC2CCCC2)c1, COc1ccccc1NC(=O)c1cccc(NC(=O)c2ccccc2OC)c1, CCOc1ccccc1NC(=O)c1cccc(NC(=O)c2ccc(OC)cc2)c1, CCOc1ccccc1NC(=O)c1cccc(NC(=O)C2CCCC2)c1, Cc1cccc(C(=O)Nc2cccc(NC(=O)c3ccccc3OC(F)(F)F)c2)c1, Cc1cccc(C(=O)Nc2cccc(NC(=O)c3ccc(C(C)(C)C)cc3)c2)c1, COc1ccc(CC(=O)NCc2ccccc2-c2ccccc2C(=O)NCc2ccc(F)cc2F)cc1, COc1ccccc1NC(=O)c1cccc(NC(=O)c2ccccc2)c1, Cc1cccc(C(=O)Nc2cccc(NC(=O)c3ccccc3)c2)c1, Cc1cccc(C(=O)Nc2cccc(NC(=O)C3CCCCC3)c2)c1, COc1ccccc1C(=O)Nc1cccc(NC(=O)c2cccc(C)c2)c1, CCOc1ccccc1NC(=O)c1cccc(NC(=O)C(C)(C)C)c1, Cc1cccc(C(=O)Nc2cccc(NC(=O)c3cccc(C)c3)c2)c1, Cc1cccc(C(=O)Nc2cccc(NC(=O)c3ccc(C(F)(F)F)cc3)c2)c1
